Read-out in experiment [1]: Decorin, DCN (gene 1634)
The experiment in a line: BSK_MyoF_Decorin: BioMAP Diversity Plus: MyoF Assay for Decorin Biomarker Activity (AID 2284265). The conditions noted are these: primary human lung fibroblasts. A digest of the protocol: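 Human lung fibroblast cultures were dosed for 24 h, and decorin was then measured by ELISA. Parallel cultures were stained with sulforhodamine B for total protein as a cytotoxicity check. Gain of signal was fitted relative to DMSO.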

Experiment [2] can be described thus: BSK_MyoF_SRB: Viability Assessment in the BioMAP Diversity Plus: MyoF Assay (AID 2284267).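 Note: total protein by SRB absorbance in parallel cultures as cytotoxicity measure; cells assessed 24 h after compound addition.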 The following applies: primary human lung fibroblasts. The method, boiled down:
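Lung fibroblast cultures, 24 h post-dose; fix 10% TCA, stain 0.1% SRB, read 560 nm. Signal = total protein as cytotoxicity measure; fitted relative to DMSO negative control.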

Read-out in experiment [3]: Matrix Metallopeptidase 1 (MMP1), MMP1 (gene 4312)
The experiment in a line: BSK_MyoF_MMP1: BioMAP Diversity Plus: MyoF Assay for Matrix Metallopeptidase 1 (MMP1) Biomarker Activity (AID 2284268). The following applies: primary human lung fibroblasts. A digest of the protocol:
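Human lung fibroblast primary cells; MMP1 measured by ELISA 24 h after dosing, fitted in the positive direction relative to DMSO. Parallel SRB staining (0.1%, after 10% TCA fixation, 560 nm) assesses overt cytotoxicity.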

Read-out in experiment [4]: TIMP metallopeptidase inhibitor 1 (TIMP1), TIMP1 (gene 7076)
The experiment in a line: BSK_MyoF_TIMP1: BioMAP Diversity Plus: MyoF Assay for TIMP metallopeptidase inhibitor 1 (TIMP1) Biomarker Activity (AID 2284269). The following applies: primary human lung fibroblasts. The method, boiled down: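 ELISA quantified TIMP-1 levels after 24 h dosing of primary human lung fibroblasts, with DMSO as baseline. Parallel SRB total protein staining (0.1% SRB after TCA fixation, 560 nm) flagged overt cytotoxicity.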

Read-out in experiment [5]: KRT18 (gene 3875)
Description: BSK_BF4T_Keratin818: BioMAP Diversity Plus: BF4T Assay for Keratin 818 Biomarker Activity (AID 2284266). The following applies: primary human bronchial epithelial cells with fibroblasts. A digest of the protocol: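 Keratin 8/18 levels quantified by ELISA after 24 h chemical treatment of bronchial epithelial cell/dermal fibroblast co-cultures, fitted in positive direction relative to DMSO. Parallel SRB staining tracks overt cytotoxicity.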

Read-out in experiment [6]: Matrix Metallopeptidase 1 (MMP1), MMP1 (gene 4312)
Description: BSK_BF4T_MMP1: BioMAP Diversity Plus: BF4T Assay for Matrix Metallopeptidase 1 (MMP1) Biomarker Activity (AID 2284270). The following applies: primary human bronchial epithelial cells with fibroblasts. The method, then: BSK_BF4T is a cell-based, multiplexed-readout assay that uses bronchial epithelial cells and dermal fibroblasts, a human vascular primary cell, with measurements taken at 24 hours after chemical dosing in a microplate: 96-well plate.BSK_BF4T_MMP1 is an assay component measured in the BSK_BF4T assay. It measures MMP-1 antibody related to regulation of gene expression using ELISA technology.Data from the assay component BSK_BF4T_MMP1 was analyzed at the endpoint, BSK_BF4T_MMP1, in the positive analysis fitting direction relative to DMSO as the negative control and baseline of activity. Using a type of binding reporter, gain or loss-of-signal activity can be used to understand protein changes. To generalize the intended target to other relatable targets, this assay endpoint is annotated to the 'protease' intended target family, where the subfamily is 'matrix metalloproteinase'.
The levels of cell surface (or secreted, indicated by the prefix "s") biomarker endpoints were measured by ELISA. Overt cytotoxicity to cells in confluent adherent cultures (all systems other than the BT system) was assessed by measuring total protein levels using sulforhodamine B (SRB) staining in parallel cultures at the time of biomarker measurements, indicated as SRB endpoints. For proliferation assays for adherent cell types, individual cell types are cultured at sub-confluence and relative cell numbers quantified by SRB staining at time points optimized for each system (48 h: 3C and CASM3C systems; 72 h: BT and HDF3CGF systems; 96 h: SAg system). SRB was performed by staining cells with 0.1% SRB after fixation with 10% TCA and reading wells at 560 nm.Viability and proliferation of PBMC (T cells) was quantified by Alamar Blue reduction for the SAg and BT systems. For PBMC viability (referred to as PBMC Cytotoxicity within the assay endpoint names), cells were plated (75,000/well in a 96-well plate) and then chemical samples added for 1 h before addition of activators, SEB and TSST-1 (20 ng/mL final concentration each). Cells were incubated for 90 h. Then, Alamar Blue (20 uL/well) (Invitrogen, Cat DAL1100) was added for 6 h, and the plates were read with a fluorescence microplate reader at 546/580 nm (excitation/emission). For PBMC proliferation, cells were plated and activated as above but incubated for only 16 h prior to addition of Alamar Blue. Plates were read after 6 h.

Read-out in experiment [7]: Matrix Metallopeptidase 3 (MMP3), MMP3 (gene 4314)
The experiment in a line: BSK_BF4T_MMP3: BioMAP Diversity Plus: BF4T Assay for Matrix Metallopeptidase 3 (MMP3) Biomarker Activity (AID 2284271). The following applies: primary human bronchial epithelial cells with fibroblasts. A digest of the protocol:
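MMP-3 level read by ELISA after 24 h chemical exposure of bronchial epithelial cell/dermal fibroblast co-cultures, fitted upward relative to DMSO. Parallel cultures stained with 0.1% SRB after TCA fixation gauge overt cytotoxicity.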

Read-out in experiment [8]: Tissue plasminogen activator (tPA), PLAT (gene 5327)
The experiment in a line: BSK_BF4T_tPA: BioMAP Diversity Plus: BF4T Assay for Tissue plasminogen activator (tPA) Biomarker Activity (AID 2284272). The following applies: primary human bronchial epithelial cells with fibroblasts. A digest of the protocol:
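tPA level quantified by ELISA at 24 h post-treatment in bronchial epithelial/dermal fibroblast co-cultures, gain of signal scored against DMSO baseline. Parallel cultures stained with 0.1% SRB (560 nm) to flag overt cytotoxicity.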

Read-out in experiment [9]: Plasminogen Activator Inhibitor-1 (PAI1), SERPINE1 (gene 5054)
The experiment in a line: BSK_BF4T_PAI1: BioMAP Diversity Plus: BF4T Assay for Plasminogen Activator Inhibitor-1 (PAI1) Biomarker Activity (AID 2284273). The conditions noted are these: primary human bronchial epithelial cells with fibroblasts. The method, boiled down: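 PAI-1 levels quantified by ELISA 24 h post-dosing in bronchial epithelial cell plus dermal fibroblast cultures. Signal gain referenced to DMSO baseline. Sulforhodamine B total-protein staining of parallel wells checked cytotoxicity.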

Experiment [10] can be described thus: BSK_BF4T_SRB: Viability Assessment in the BioMAP Diversity Plus: BF4T Assay (AID 2284274). The following applies: primary human bronchial epithelial cells with fibroblasts. The method, boiled down:
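Cytotoxicity measured as total protein: cells fixed with 10% TCA, stained with 0.1% SRB, read at 560 nm. Bronchial epithelial/dermal fibroblast co-culture, 24 h after dosing, with positive-direction fitting relative to DMSO.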

Where “and” joins values, the source holds several entries; their conditions need not be identical. Identical values can stand only once. A structure can be active in one record and inactive in another. Calls of active or inactive are those of the source. Rule for the calls: active = hit-call score of the fitted dose curve at least 0.9, where 1 is the maximum; inactive = score below 0.9.

For `CCOC(=O)C=Cc1ccccc1`, the outcome in experiment [1], in experiment [2], in experiment [3] and in [4] was inactive.
A word on the AC50: it is the concentration giving half of the maximal activity seen. Consider `CCCCCCCC1CCCC1=O` (stereo not given), for which the outcome in [1] and in [4] was inactive. Besides, the AC50 in experiment [2] and in experiment [3] was 32.4 µM (active) each time.
Turning to `CCCCCCCCCCCCS`, the half-maximal activity concentration (AC50) in [1] is 3.97 µM (active); in experiment [2], 20 µM (active); in experiment [3], 5.81 µM (active). In experiment [4], the outcome was inactive.
For `CC(=O)OC(C)(C)C1CC=C(C)CC1` (stereo not given), the result in experiment [1], in experiment [2], in experiment [3] and in [4] was inactive.
On to `CCOC(=O)CCCCCCCCC(=O)OCC`, for which the result in experiment [1], in [2], in [3] and in experiment [4] was inactive.
In the case of `O=C(O)C(F)(F)OC(F)(F)C(F)(F)OC(F)(F)C(F)(F)C(F)(F)C(F)(F)F`, the result in experiment [1], in [5], in [2], in experiment [3], in experiment [6] and in [8] was inactive. The outcome in experiment [9] and in experiment [10] was inactive. In addition, the AC50 in [4] is 11.9 µM (active) and 8.26 µM (active); in experiment [7], 12.9 µM (active) and 17.8 µM (active).
Turning to `O=C(O)C(F)(F)C(F)(F)C(F)(F)C(F)(F)C(F)(F)C(F)(F)C(F)(F)C(F)F`, the concentration at half-maximal activity (AC50) was 22.5 µM (active) in experiment [1]; 51.9 µM (active) in [6]; 4.37 µM (active) and 2.45 µM (active) in experiment [8]; 2.94 µM (active) and 2.8 µM (active) in [9]. Also, the outcome in [1], in experiment [5], in experiment [2], in experiment [3], in experiment [4] and in [6] was inactive. The result in experiment [7] and in experiment [10] was inactive.
Consider `OCCN1CCOCC1`, for which the result in experiment [1], in experiment [2], in experiment [3] and in experiment [4] was inactive.
As to `CC(C)Cc1ccc(C(C)C(=O)O)cc1` (stereo not given), the outcome in experiment [1], in [2], in experiment [3] and in experiment [4] was inactive.
In the case of `NC(=O)c1c(Cl)cccc1Cl`, the result in experiment [1], in experiment [2], in [3] and in experiment [4] was inactive.
Regarding `C=C(F)C(=O)OC(C(F)(F)F)C(F)(F)F`, the outcome in experiment [1], in experiment [5], in experiment [2], in experiment [3], in [4] and in [6] was inactive. Besides, the outcome in [7], in [8], in [9] and in experiment [10] was inactive.
With `C=CC(=O)OCC(CO)(COC(=O)C=C)COC(=O)C=C`, the AC50 in experiment [1] was 3.97 µM (active); in [2], 0.642 µM (active); in experiment [4], 2.05 µM (active). The outcome in experiment [3] was inactive.
Regarding `CC1=CC(C)C(C=O)C(C)C1` (stereo not given) (tested in a mixture with another compound), the outcome in [1], in experiment [2], in [3] and in [4] was inactive.
With `Nc1ccc(N)c([N+](=O)[O-])c1`, the result in experiment [1], in experiment [2], in experiment [3] and in [4] was inactive.
In the case of `CC=CC(=O)C1=C(C)C=CCC1(C)C`, the result in [1], in experiment [2], in [3] and in experiment [4] was inactive.
